# Assay outcomes (PubChem)
# CYP2C19 activ: activators of human cytochrome P450 2C19 | P33261 | activation factor at 5 µM | 96,000 tested, under 10 active | AID 1025 | recombinant CYP2C19, luciferin-H EGE luminescence; active compounds read high; 0 = fully inhibited enzyme, 1 = untreated enzyme;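 active = activation factor of at least 2 at 5 µM in the primary screen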;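 also: 0 = wells with 2.5 mM tranylcypromine and 1 = vehicle-only wells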
# CYP2C9 inhib: blocks human cytochrome P450 2C9; CYP2C9 Supersomes, luciferin-H conversion, luminescence; inhibition, % at 5 µM; 20% of 96,000 active;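 active = blocking of liver enzyme CYP2C9 beyond about 50% at 5 µM, limit read from the data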
# Target sequence (P11712 whole entry, looked up): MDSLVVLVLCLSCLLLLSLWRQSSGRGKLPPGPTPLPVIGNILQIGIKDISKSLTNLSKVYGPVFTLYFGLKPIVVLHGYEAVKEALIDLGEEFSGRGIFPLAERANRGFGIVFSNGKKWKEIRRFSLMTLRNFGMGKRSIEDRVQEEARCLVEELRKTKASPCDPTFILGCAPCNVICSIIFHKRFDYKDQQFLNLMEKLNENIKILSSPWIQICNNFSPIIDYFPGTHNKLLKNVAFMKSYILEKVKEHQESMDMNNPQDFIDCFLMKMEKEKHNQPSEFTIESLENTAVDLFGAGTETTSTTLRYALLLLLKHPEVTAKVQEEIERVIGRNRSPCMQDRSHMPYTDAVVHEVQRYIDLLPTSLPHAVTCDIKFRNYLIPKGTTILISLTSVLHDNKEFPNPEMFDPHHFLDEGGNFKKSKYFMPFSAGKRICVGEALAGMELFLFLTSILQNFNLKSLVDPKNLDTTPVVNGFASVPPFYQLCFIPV
# CYP2C9 act: CYP2C9 (human) activation; P11712; recombinant CYP2C9, luciferin-H conversion, luminescence; active compounds read high; factor 1 = untreated enzyme, 0 = blocked; activation factor at 5 µM; 1.4% of 96,000 active; AID 1024;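 active = activation factor of 2 or more for CYP2C9 at a 5 µM dose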;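 also: 0 = sulfaphenazole-blocked wells and 1 = vehicle-only wells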
# PostGolgi ctrl: growth of the yeast control strain, post-Golgi counter-screen. efflux-deficient yeast background strain, growth absorbance A615, 16 h. 5% of 98,000 active. AID 738. inhibition, % at 10 µM
# CYP2C19 inhib: blocks human cytochrome P450 2C19 | AID 778 | 21% of 96,000 active | inhibition, % at 5 µM | P33261 | CYP2C19 Supersomes, luciferin-H EGE luminescence, 30 min;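 active = CYP2C19 inhibition above a set limit at 5 µM in the primary screen, cut at about 50% in these data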;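 also: plate controls were negative control wells for no effect and 2.5 mM tranylcypromine positive control for full effect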
# PostGolgi yeast: growth inhibition of a yeast mutant, post-Golgi transport screen; 0.9% of 98,000 active; post-Golgi transport phenotypic cell assay; inhibition, % at 10 µM;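 also: yeast cells grown in 1536-well plates; yeast grown about 18 h at 30C before absorbance read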
# Numbers without * were called inactive; · = not tested or not shown. Only some compounds are listed: those with a hit (about 32% of all), similar ones and a draw of the others. Rule as the data show it, unless noted: active = inhibition above about 30%; inactive = the rest.
SMILES,CYP2C19 activ,CYP2C9 inhib,CYP2C9 act,PostGolgi ctrl,CYP2C19 inhib,PostGolgi yeast
O=S(=O)(Nc1ccc(-n2cccc2)cc1)c1ccc(Cl)cc1Cl,0,100*,0,67*,100*,-4
Cc1cc(C)c(C#N)c(SCCS(=O)(=O)Cc2ccccc2)n1,0.9,-76,1.8,23,8,16
O=C(CN(Cc1ccco1)C(=O)CNS(=O)(=O)c1ccc(F)cc1)NCc1ccc(F)cc1,1,-3,1,5,-3,-5
Cc1ccc(Cl)cc1N1CCN(C(=O)C2CCN(S(=O)(=O)c3c(C)nn(C)c3C)CC2)CC1,0.6,-76,1.8,41*,35,2
CC1(C)Cc2noc(N)c2C(C)(C)N1OC(=O)c1ccccc1,0,57*,0.4,8,100*,7
CC(C)Cn1cc(C(=O)NCC2CCCO2)c2c3ccccc3n(C)c2c1=O (stereo not drawn),0.8,26,0.7,23,24,3
COCc1c(C(N)=O)nnn1-c1nonc1N,1,0,1,0,4,-6
CCCCC(=O)Nc1ccc(NC(=O)c2cccnc2)cn1,0.9,29,0.7,-8,8,12
O=C(CCN1CCCCC1)NCC1OCCc2ccccc21 (stereo not drawn),0.1,-9,1.1,-16,86*,4
Cc1c(Cl)c([N+](=O)[O-])nn1CC(=O)NC12CC3CC(CC(C3)C1)C2,0.2,24,0.8,13,79*,6
CCCCC(=O)Nc1ccc(C(=O)Nc2cccnc2)cc1,0.9,16,0.8,11,13,6
Cc1nc2n(n1)C(c1ccccc1)C1=C(CC(c3ccco3)CC1=O)N2 (stereo not drawn),1,0,1,4,-5,12
CCOCC(=O)Nc1cccc(Br)c1,0.8,-4,1,8,16,0
O=C1C2C3C=CC(C3)C2C(=O)N1c1ccc2c(c1)OCO2 (stereo not drawn),0.9,-8,1.1,0,8,0
COc1ccc(N(CC(=O)N2CCc3ccccc3C2)S(C)(=O)=O)cc1OC,0.8,-6,1.1,15,16,3
c1ccc(-n2nnc3c(N4CCOCC4)ncnc32)cc1,0.7,44,0.6,7,28,13
COc1ccc2[nH]c(C)c(CCN3C(=O)C4CC=CCC4C3=O)c2c1 (stereo not drawn),0,58*,0.4,23,97*,1
CCN(CC)S(=O)(=O)c1ccc(C(=O)Nc2cccc(C)c2)cc1,0.4,55*,0.5,7,55*,-4
CC(=O)NC12CC3CC(C1)CC(C(=O)OCC(=O)Nc1ncc(Cl)cc1Cl)(C3)C2,·,·,·,13,·,-1
O=C(N/N=C\c1ccc(F)cc1)c1cc(OCC(F)(F)F)ccc1OCC(F)(F)F,1,2,1,0,-1,3
CCc1cc(-c2n[nH]c(=S)n2-c2cccc(C)c2)cs1,0.4,31,0.7,2,63*,-4
CCN(CC)C(=O)CN1C(=O)C2CC=C(Cl)CC2C1=O (stereo not drawn),1,-2,1,4,1,-5
c1ccc(Cn2c(-c3cncs3)nc3ccccc32)cc1,0.3,94*,0.1,12,73*,1
COc1nc(C)nc(NC(=O)NS(=O)(=O)c2ccc(C)cc2)n1,1,-21,1.2,-2,0,-5
COc1ccc(C2/C(=C(\O)c3cccc(OC)c3)C(=O)C(=O)N2c2ccccn2)cc1 (stereo not drawn),0.7,69*,0.3,1,29,-20
SMILES,CYP2C19 activ,CYP2C9 inhib,CYP2C9 act,PostGolgi ctrl,CYP2C19 inhib,PostGolgi yeast
CCOCCNC(=O)c1ccc2c3c(cccc13)CC2,0.6,-243,3.4*,5,43,9
COc1ccc(Cl)cc1Nc1nc(N2CCCC2)nc(N2CCCC2)n1,1.1,1,1,·,-12,·
CCOC(=O)CSc1nc(NC#N)nc(N(CC)CC)n1,·,·,·,10,·,10
COc1ccc(C2C(C(C)=O)=C(O)C(=O)N2c2ccc(Br)cn2)cc1 (stereo not drawn),1,8,0.9,6,2,-8
NC(=O)c1ccc(-c2ncc(-c3ccccc3)o2)cc1,0.7,19,0.8,13,25,6
O=C(Nc1ccccc1C(=O)N1CCOCC1)C1COc2ccccc2O1 (stereo not drawn),0.8,-3,1,-2,15,-2
CCCn1nnc(NC(=O)COc2ccccc2Cl)n1,0.7,-10,1.1,3,25,6
O=c1c(-c2ccc(F)cc2)coc2cc(O)ccc12,0.7,-8,1.1,4,27,-6
COc1ccc(Cl)cc1NC(=O)C1CCCN(S(=O)(=O)c2cccc3nonc23)C1 (stereo not drawn),·,·,·,1,·,3
C=CCc1cc(/C=N/NC(=O)CSc2nnc(CCCc3ccc(OC)cc3)o2)cc(OC)c1O,0.1,80*,0.2,4,89*,1
CCN1CC=C2C(C1)C(c1ccc(Cl)s1)C(C#N)=C(N)C2(C#N)C#N (stereo not drawn),0.3,93*,0.1,1,70*,5
O=C(CC12CC3CC(CC(C3)C1)C2)NCc1ccncc1,0,88*,0.1,13,99*,0
CCOC(=O)C1CCCN(c2ncnc3c2oc2ccccc23)C1 (stereo not drawn),0.3,46,0.5,33*,69*,3
Cc1ccc(-n2nnnc2SCC(=O)NC(=O)Nc2ccc3c(c2)OCCO3)cc1,0.8,33,0.7,25,16,-2
COc1ccc(-c2cc3ccccc3n2CC(O)Cn2nc(C)cc2C)cc1 (stereo not drawn),0,100*,0,19,99*,-6
CC(=O)c1ccc(C(C)(C)c2ccc(C(C)=O)s2)s1,0.7,50*,0.5,7,29,5
Cc1sc2ncnc(NCc3ccccc3)c2c1C,0.2,47,0.5,6,75*,-4
COc1ccc(NCc2nnc(SCC(=O)c3ccc(OC)cc3)o2)cc1,0.8,-101,2*,16,22,-10
O=C(Nc1ccon1)c1cccc(S(=O)(=O)N2CCCC2)c1,0.7,16,0.8,13,34,5
Cc1cc(NC(=O)CSc2nc3ccccc3[nH]2)no1,0.8,-3,1,-3,18,11
NC(=O)C1CC(O)CN1c1nc(CN2CCOCC2)nc2scc(-c3ccccc3)c12 (stereo not drawn),1,15,0.9,9,2,3
Cc1ccc(C(=O)Nc2ccc(OCc3ccccc3)cc2)cc1[N+](=O)[O-],0.8,-2,1,13,24,-2
Cc1ccc(C(=O)Nc2nccs2)cc1S(=O)(=O)N1CCCCC1,0.3,68*,0.3,28,66*,7
